# This is a sample that favours compounds with a hit; in the whole collection about 3.3% have one here.
# RE007 growth inh: less growth of the S. pombe RE007 Vpr strain; S. pombe RE007 Vpr strain, BacTiter-Glo ATP luminescence, 24 h; Potency, µM (series often up to 92.2 µM), for the others: at the top dose activity change, negative = less growth, hits mostly inhibitors; 360,000 compounds, 0.21% hits; active = well fitted falling curve with a large enough effect; inconclusive = small, poorly fitted or top-dose-only effect; inactive = no such curve, though single readings can be large or run the other way; note: % is set by controls: 0 for no effect and ±100 for the full control effect; nearly all actives have a fitted effect of over 50% in size
#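 Fission yeast RE007 carrying one integrated HIV-1 vpr copy, seeded at OD 0.01 in PMG+AL medium with 23 nL pinned compound. Grown 24 h at 30 degrees; viability read by BacTiter-Glo luminescence after 5 min.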
# AmpC no deterg: blocks E. coli AmpC beta-lactamase in detergent-free assay; Potency, µM (doses to about 57.1 µM), for the others: top-dose activity change, negative = inhibition, hits mostly inhibitors; AID 485341; P00811; 330,000 compounds, 0.52% hits; AmpC nitrocefin hydrolysis, absorbance 480 nm, 0.0001% Triton;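 note: plate controls were no compound for no effect and no enzyme for full effect; nearly all actives have a fitted effect of over 20% in size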
# Target sequence (P00811 whole entry, looked up): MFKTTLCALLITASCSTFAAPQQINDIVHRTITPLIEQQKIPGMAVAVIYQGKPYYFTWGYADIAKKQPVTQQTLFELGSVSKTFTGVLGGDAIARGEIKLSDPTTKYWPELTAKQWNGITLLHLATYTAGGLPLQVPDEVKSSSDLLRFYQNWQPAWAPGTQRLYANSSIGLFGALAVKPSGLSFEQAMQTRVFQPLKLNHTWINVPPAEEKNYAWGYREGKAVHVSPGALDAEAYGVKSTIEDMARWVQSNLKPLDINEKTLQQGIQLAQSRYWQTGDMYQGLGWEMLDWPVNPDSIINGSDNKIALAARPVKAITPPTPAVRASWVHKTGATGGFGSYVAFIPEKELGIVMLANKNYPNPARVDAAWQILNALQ
#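 AmpC (5.3 nM in the dispensed reagent) in 20 mM phosphate pH 7.0 with 0.01% (detergent screen) or 0.0001% Triton X-100 was preincubated with compounds for 15 min at room temperature. Nitrocefin was then added from an 800 uM solution, and hydrolysis was followed at 480 nm.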
# TbPYK inhibitor: blocks Trypanosoma brucei pyruvate kinase; Q57TT1; TbPYK enzyme, Kinase-Glo Plus ATP luminescence, 45 min; Potency, µM (doses to about 76.8 µM), for the others: at the top dose activity, negative = inhibition, hits mostly inhibitors; 410,000 compounds, 0.12% hits; AID 624173; note: % is set by controls: 0 for no effect and ±100 for the full control effect; nearly all actives have a fitted effect of over 50% in size
#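 Luminescent Kinase-Glo Plus end-point after 45 min room-temperature reaction of T. brucei pyruvate kinase started with 130 uM ADP (final). Buffer TEA 50 mM pH 7.2 with KCl, MgCl2, BSA, Tween-20; titration-based qHTS with fitted concentration-effect curves.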
# SARS PLP yeast: blocks SARS-CoV papain-like protease in a yeast assay. 330,000 compounds, 0.19% hits. S. cerevisiae expressing SARS-CoV PLpro, growth rescue. Potency, µM (highest dose often 32.9 µM), inactives show at the highest dose activity, positive = growth rescue, usual class: activators; calls by dose curve; note: 0% is about no effect; nearly all actives have a fitted effect of over 55% in size
# Sm TGR inh: S. mansoni TGR enzyme inhibition; Q962Y6; purified TGR, DTNB reduction, TNB absorbance 405 nm; Potency, µM (highest dose often 114 µM), for the others: top-dose activity change, negative = inhibition, hits mostly inhibitors; 360,000 compounds, 3% hits; note: % is set by controls: 0 for no effect and ±100 for the full control effect; nearly all actives have a fitted effect of over 60% in size
#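 Kinetic colorimetric format: TGR-catalysed, NADPH-driven DTNB reduction monitored via TNB absorbance. Enzyme dispensed at 20 nM; compound exposure 15 min at room temperature before reaction start.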
# AmpC detergent: AmpC beta-lactamase inhibition with detergent present; AmpC hydrolysis of nitrocefin, absorbance 480 nm, 0.01% Triton; Potency, µM (titrated, usually from 114 µM), without a hit: at the top dose activity change, negative = inhibition, actives largely listed as inhibitors; 370,000 compounds, 0.041% hits;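 note: 0% = no-compound wells and -100% = no-enzyme wells; nearly all actives have a fitted effect of over 25% in size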
#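 AmpC (5.3 nM in the dispensed reagent) in 20 mM phosphate pH 7.0 with 0.01% (detergent screen) or 0.0001% Triton X-100 was preincubated with compounds for 15 min at room temperature. Nitrocefin was then added from an 800 uM solution, and hydrolysis was followed at 480 nm.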
# The depositor's hits bear a star; ? = inconclusive; nt = no result shown; [ ] = another dose, or the depositor's remark. Unless noted, calls come from the whole dose curve; as a rule, active = well fitted curve in the direction sought with a large enough effect; inconclusive = small, poorly fitted or top-dose-only effect, or another doubt; inactive = no such curve, though single readings can be large; an effect the other way counts as inactive or inconclusive. Potency is the fitted concentration of half-maximal effect.
SMILES,RE007 growth inh,AmpC no deterg,TbPYK inhibitor,SARS PLP yeast,Sm TGR inh,AmpC detergent
Cc1ccc(C)c(NC(=O)C(c2ccccc2)N2Cc3ccccc3C2=O)c1 (stereo not given),nt,nt,7%,nt,-3%,2%
O=C(Nc1ccccc1)c1ccccc1NC(=O)C1CCCCC1,5%,-34%,-4%,-6%,4%,-1%
COC(=O)C1=C(C)NC(=O)/C1=C\c1cccs1,?,-9%,-14%,-1%,-24%,?
Cc1cc(CNC(=O)c2cc(Br)ccc2Cl)nn1C,10%,-19%,27%,?,2%,-1%
Cc1nn(C)c(C)c1CS(=O)(=O)c1ccccc1,-19%,-10%,1%,7%,22µM*,4%
Oc1ccc(Nc2nc3ccccc3n3cnnc23)cc1,nt,nt,-5%,nt,?,14%
Cc1ccc(/C(O)=C2/C(=O)C(=O)N(CCN3CCOCC3)C2c2ccccn2)cc1 (stereo not given),5%,-2%,-4%,-6%,25µM*,3%
O=C(CCCl)Nc1nc2c(s1)CCc1ccccc1-2,-14%,-23%,5%,-13%,-32%,-3%
COc1ccc(C(=O)c2ccc([N+](=O)[O-])cc2Cl)cc1,?,-31%,-2%,-1%,13µM*,-4%
COc1ccc(N2C(=O)CC(Sc3ncn[nH]3)C2=O)c(OC)c1 (stereo not given),4%,76%,?,-29%,0.28µM*,?
C=CCc1c(C)nc(-c2ccccc2)nc1N/N=C(\C)c1ccccc1,10%,28µM*,-7%,-18%,-11%,?
O=C(Nc1ccc2ccccc2c1)c1onc2c1CCCC2,3.5µM*,-41%,-1%,-6%,-26%,-6%
COc1ccc(N/C(=C/[N+](=O)[O-])SC)cc1,19%,-17%,-3%,2%,?,2%
Cc1ccc(C(=O)NC(=S)Nc2ccc(Oc3ccc(Cl)cc3)cc2)cc1,5%,-25%,0%,-8%,4%,-5%
C#CCOc1c(Br)cc(C2C(C(=O)OC)=C(C)NC3=C2C(=O)c2ccccc23)cc1OCC (stereo not given),nt,nt,4%,nt,28µM*,-1%
COc1ccc(/C=N/NC(=O)c2ccccc2OCc2ccccc2)c(OC)c1,-23%,-28%,1%,-11%,2%,-1%
N#C/C(=C\c1ccc(Sc2ccc(Cl)cc2)o1)c1nc2ccccc2[nH]1,0%,28µM*,-6%,-34%,-16%,-14%
COc1cc(OC)c(NC(=O)c2oc3ccc4c(c3c2C)C(=O)CC(C)(C)O4)cc1Cl,nt,nt,-1%,nt,8%,21%
COc1ccc(C2=NN3C(C2)c2ccccc2OC3c2cccs2)cc1 (stereo not given),?,-25%,-5%,-1%,?,4%
O=C(CCN1N=C(c2ccccc2)CCC1=O)NCCc1ccc(Cl)cc1,nt,nt,-4%,nt,-12%,2%
COc1ccc(OC)c(C2=NO[C@@](CC(=O)O)(C(=O)Nc3ccc4c(c3)OCCO4)C2)c1,11%,-18%,4%,2%,13µM*,-9%
NS(=O)(=O)c1cccc(C(=O)NC2CCSc3ccccc32)c1 (stereo not given),-1%,-34%,26%,-1%,2%,10%
Cc1ccc(C(=O)/C=C\C(=O)c2ccc(C)cc2)cc1,3%,-23%,?,-23%,1.8µM*,-7%
Cc1ccc(Cn2ccsc2=NC(=O)COC(=O)c2ccc(NC(=O)CC#N)cc2)cc1,0%,-41%,-1%,0%,-4%,-14%
Cc1ccc(-n2cccc2/C=C2\C(=N)N3N=C(C(C)C)SC3=NC2=O)cc1,4%,16µM*,1%,-1%,7%,?

# Bioassay records deposited in PubChem by National Center for Advancing Translational Sciences (NCATS).
